# RGS4 inhibitor – human RGS4 inhibition; Transcreener GDP fluorescence polarization, RGS4-accelerated GTP hydrolysis; Potency, µM (top dose mostly 114 µM), for the others: top-dose activity change, negative = inhibition, hits mostly inhibitors; actives 0.039% (n = 390,000); also: % is scaled to controls: 0 for no effect and ±100 for the full control effect; nearly all actives have a fitted effect of over 75% in size
# Target sequence (P49798 whole entry, looked up): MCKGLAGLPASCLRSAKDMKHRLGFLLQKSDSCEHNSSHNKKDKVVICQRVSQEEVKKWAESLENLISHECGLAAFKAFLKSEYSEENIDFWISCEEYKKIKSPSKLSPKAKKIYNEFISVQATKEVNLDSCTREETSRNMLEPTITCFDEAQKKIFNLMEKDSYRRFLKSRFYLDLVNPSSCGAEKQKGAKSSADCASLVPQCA
#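 MLSMR compounds (23 nl, pin-transferred) preincubated 10 min at room temperature with a 500nM (2x) first reagent, then RGS4 at 900nM (2x) plus Transcreener GDP mix added; fluorescence polarization (620/688 nm) read before and after 90 min at 30 °C.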
# GLP1R inv ag – GLP-1 receptor (human) inverse agonism; Potency, µM (top dose mostly 38.3 µM), for inactives: top-dose activity change, negative = inhibition, most hits filed as inhibitors; actives 1.6% (n = 410,000); HEK293 GLP-1R CRE-luciferase, luminescence, 24 h; GLP-1R form is constitutively active; P43220; also: % is scaled to controls: 0 for no effect and ±100 for the full control effect; nearly all actives have a fitted effect of over 55% in size
#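 qHTS in 1536-well format: reporter HEK293 cells expressing constitutive GLP-1R activity in DMEM + 10% Nu serum, 24 hr with compounds at 37 deg C, luminescence read after 12 min with detection reagent.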
# PTHR1 agonist – PTHR1 (human) receptor agonism. Q03431. HEK293 GP2 PTHR1 cells, GloSensor cAMP luminescence, 1 h. Potency, µM (series often up to 115 µM), inactives show at the highest dose activation, hits mostly activators. actives 0.075% (n = 410,000). AID 743266; also: nearly all actives have a fitted effect of over 55% in size
#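 HEK-293-derived GP2 cells expressing PTHR1 and a GloSensor cAMP reporter, 3,000/well, plated overnight, given luciferin plus IBMX (each 0.5 mM as added) for 1 h at 37 °C, then compound for 1 h at 37 °C. Luminescence was read after 15 min at room temperature.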
# GLP1R cytotox – cytotoxic in the GLP-1 receptor inverse agonist counter-screen. actives 0.13% (n = 410,000). Potency, µM (highest dose often 38.3 µM), for inactives: at the top dose activity change, negative = inhibition, hits mostly inhibitors. HEK293 cAMP-luciferase reporter cells, luminescence, 24 h. AID 624418;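 also: loss of luciferase light is scored as toxicity; % is scaled to controls: 0 for no effect and ±100 for the full control effect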
#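 Seeding density was 200 cells/uL; after overnight-length (12 h) culture, 23 nL compounds went on for 24 h at 37 °C. Readout used a luciferase detection reagent, luminescence taken after 12 min at room temperature.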
# GLP-1R agonist – GLP-1 receptor (human) agonism; HEK293 GLP-1R CRE-luciferase, luminescence, 4-6 h; cells express a hypersensitive GLP-1R form; Potency, µM (doses to about 45.6 µM), for inactives: at the highest dose activation, actives largely listed as activators; actives 0.007% (n = 380,000); also: % of control where 0% means no effect
# GCN5L2 inh – blocks human GCN5L2 histone acetyltransferase; GCN5L2 HAT assay, ThioGlo1 CoA-SH fluorescence; Potency, µM (doses to about 58.9 µM), for inactives: at the top dose activity change, negative = inhibition, actives largely listed as inhibitors; actives 0.21% (n = 390,000); AID 504327; also: % is scaled to controls: 0 for no effect and ±100 for the full control effect
#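 qHTS, 1536-well. 20nM enzyme, pH 7.5 HEPES/EDTA/Tween-20 buffer; 15 min compound preinc., RT. Start: 75uM H3(1-25), 70uM AcCoA, 50uM ThioGlo1. Read Ex340/Em540 at t=0 (autofluorescence flag) and t=20 min.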
# The depositor's hits bear a star; i = inactive; ? = inconclusive; . = no result given; ! = not confirmed by another sample; [ ] = remark or other dose. Most compounds without a hit are left out; they make up all but 1.8% or so of the library. Calls follow the shape of the dose curve; as a rule, active = well fitted curve in the direction sought with a large enough effect; inconclusive = small, poorly fitted or top-dose-only effect, or another doubt; inactive = no such curve, though single readings can be large; an effect the other way counts as inactive or inconclusive. Potency is read from the fitted curve at half-maximal effect.
SMILES,RGS4 inhibitor,GLP1R inv ag,PTHR1 agonist,GLP1R cytotox,GLP-1R agonist,GCN5L2 inh
Brc1ccc2ncc(Br)cc2c1,7%,-5%,i,-2%,3%,-2%
CC(=O)NCCc1c(Cc2ccccc2)[nH]c2ccccc12,27µM*!,.,.,.,.,2%
O=C(O)c1cccc(NC(=S)NC(NC(=O)c2cccc([N+](=O)[O-])c2)C(Cl)(Cl)Cl)c1 (stereo not given),0%,4%,10%,3%,-6%,23%
O=C(O)c1ccc(N/N=C/c2ccc(OC(=O)c3ccccc3Cl)cc2)cc1,0%,7.1µM*,-15%,1%,0%,-19%
Cc1cc(C)cc(OCC(=O)N(Cc2cccs2)c2ccc(Cl)cc2)c1,12%,10µM*,i,-7%,.,-15%
Cc1[nH]c(=O)c(C#N)c(C)c1CCC(=O)NCc1ccc(Cl)cc1,17%[56.9 µM],7%,i,8%,12%,-18%
CC(C)NC(=O)N1CC(c2ccccc2)C(c2ccc(Cl)cc2)=N1 (stereo not given),5%,4µM*,-21%,12%,16%,-6%
CC1(C(=O)NCc2cccs2)Cc2c(-c3ccccc3)ccnc2O1 (stereo not given),.,4.5µM*,-12%,?,8%,.
O=C(NCc1ccccn1)C1(C(F)(F)F)CC(CCCO)CCCO1 (stereo not given),-2%,.,.,.,.,.
CN=C(NC)NCc1ccccc1,.,.,.,.,0%,.
CN(C)C=Nc1ncc2c([nH]c3ccccc32)c1C#N,-17%,-3%,-14%[57.5 µM],-11%,4%,-22%
CC(NC(=O)Nc1cc(Cl)ccc1Cl)c1c(-n2cccc2)sc2c1CCCC2 (stereo not given),-4%,3.5µM*,i,-10%,.,-1%
CN1CCN(c2ccc(-c3cccc(NC(=O)COc4ccc(Cl)cc4)c3)nn2)CC1,21%,?,-28%,?,-16%,1%
COc1ccc2c(c1)CC(N1CCN(C)CC1)c1cc(OC)ccc1S2 (stereo not given),-24%,2.5µM*,i,?,9%,.
CC(=O)O[C@H]1C(=O)[C@@]2(C)C([C@H](OC(=O)c3ccccc3)[C@]3(O)C[C@H](OC(=O)[C@H](O)[C@@H](NC(=O)c4ccccc4)c4ccccc4)C(C)=C1C3(C)C)[C@]1(OC(C)=O)CO[C@@H]1C[C@@H]2O (stereo not given in full),6%[56.9 µM],.,.,.,.,-21%
CC1=CC(C)(C)n2c(O)c(N=NC(N)=S)c3cc(C)cc1c32,0%[11.4 µM],2µM*,-17%,2.8µM*,5%,-5%
S=C(Nc1ccccn1)Nc1ccccc1Cl,-13%,?,i,6.3µM*,14%,-15%
CCOC(=O)N1CCC(Nc2cc(C)nc3c(-c4ccccc4OC)c(C)nn23)CC1,35%,?,-84%,1%,5%,-3%
CC[C@H](C)[C@H](N)C(=O)N[C@H]1CCC(=O)NCC(C(=O)N[C@@H](Cc2ccc(O)cc2)C(=O)N[C@@H](CCCNC(=N)N)C(=O)N[C@@H](CC(C)C)C(=O)N[C@@H](CCCNC(=N)N)C(=O)N[C@@H](Cc2ccc(O)cc2)C(N)=O)NC(=O)[C@@H]2CCCN2C(=O)[C@@H](NC(=O)[C@@H](N)[C@@H](C)CC)CCC(=O)NCC(C(=O)N[C@@H](Cc2ccc(O)cc2)C(=O)N[C@@H](CCCNC(=N)N)C(=O)N[C@@H](CC(C)C)C(=O)N[C@@H](CCCNC(=N)N)C(=O)N[C@@H](Cc2ccc(O)cc2)C(N)=O)NC(=O)[C@@H]2CCCN2C1=O (stereo not given in full),.,.,.,.,.,43%
O=C(NCc1ccc(F)cc1)c1ccccc1OCc1ccccc1,-13%,10µM*,-10%,4%,20%,-12%
COc1ccc(CN2CCN(Cc3ccc(C(F)(F)F)cc3)CC2)c(OC)c1,-14%,11µM*,i,-17%,19%,5%
